# In PubChem BioAssay (NCATS):
# Records with an inconclusive call do not appear. Active and inactive are the calls of the source. Unless noted, calls follow the shape of the dose curve; as a rule, active = well fitted curve in the direction sought with a large enough effect; inconclusive = small, poorly fitted or top-dose-only effect, or another doubt; inactive = no such curve, though single readings can be large; an effect the other way counts as inactive or inconclusive.
# Key:
# [1] = qHTS profiling of the MIPE4 collection as inhibitors of Plasmodium falciparum (3D7) proliferation (AID 743344; call rule not given here;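 also: scaled between DMSO vehicle wells and 0.29 µM artemisinin as full inhibition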); settings: P. falciparum 3D7 in erythrocytes, SYBR Green DNA fluorescence, 72 h; at 28.5 µM unless noted
# Procedure, shortened: (§1)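 Parasite DNA was quantified by SYBR Green I fluorescence (ex 485, em 535 nm) after overnight lysis in saponin/Triton buffer at room temperature. Cultures at 0.3% parasitemia and 2.5% hematocrit were first exposed to compound for 72 h at 37 C; signals were normalised to artemisinin (0.29 uM) and vehicle wells.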
# [2] = qHTS profiling of the MIPE4 collection as inhibitors of Plasmodium falciparum (DD2) proliferation (AID 743345; call rule not given here); settings: P. falciparum Dd2 in erythrocytes, SYBR Green DNA, 72 h; at 28.5 µM unless noted
# Procedure, shortened: as §1
# [3] = qHTS profiling of the MIPE4 collection as inhibitors of Plasmodium falciparum (DD2) proliferation (Rep 2) (AID 743346; call rule not given here); settings: P. falciparum Dd2 in erythrocytes, SYBR Green DNA, 72 h; at 28.5 µM unless noted
# Procedure, shortened: as §1
# [4] = qHTS profiling of the MIPE4 collection as inhibitors of Plasmodium falciparum (HB3) proliferation (AID 743347; call rule not given here;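 also: plate controls were DMSO vehicle wells for no effect and artemisinin wells for full effect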); settings: P. falciparum HB3 in erythrocytes, SYBR Green DNA, 72 h; at 28.5 µM unless noted
# Procedure, shortened: as §1
# [5] = High-throughput drug toxicity screening in the BPDCN cell line Gen2.2 (AID 1224824; call rule not given here;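 also: cells exposed to compounds for 48 h before reading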); settings: Gen2.2 BPDCN cells; at 45.8 µM (top of the series) unless noted
# Procedure, shortened: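 Seed 500 exponentially growing Gen2.2 cells/well; add compounds by pin tool; incubate 48 h, 37 °C, 5% CO2; add CellTiter-Glo, 15 min RT; read luminescence. % activity vs DMSO (100%) and bortezomib (0%).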
# [6] = High-throughput drug toxicity screening in the BPDCN cell line Cal-1 (AID 1224825; call rule not given here); settings: Cal-1 BPDCN cell viability, qHTS; at 45.8 µM (top of the series) unless noted
# Procedure, shortened: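 CellTiter-Glo luminescence after 48 h compound exposure; percent activity scaled with DMSO as 100% and bortezomib (9.2 uM final) as 0%. Cal-1 cells seeded at 500/well in RPMI, 10% FBS, no phenol red.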
# [7] = qHTS assay for measurement of the activity of small molecule inhibitors on Zika virus induced Caspase-3 activity in human iPSC derived neural progenitor cells (hNPCs) (AID 1224857); also: % of control where 0% means no effect; nearly all actives have a fitted effect of over 65% in size
# Procedure, shortened: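 Zika virus (2 FFU/cell) infection of human iPSC-derived NPCs, 6 h, following 1 h compound preincubation. Read-out: Caspase-Glo 3/7 luminescence.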
# [8] = qHTS assay for measurement of the activity of small molecule inhibitors on Zika virus induced Caspase-3 activity in human astrocytoma cells (AID 1224859);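 also: plate controls were ZIKV-infected untreated cells for no effect and uninfected cells for full effect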
# Procedure, shortened: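 Caspase activation in ZIKV-infected SNB-19 cells (2 FFU/cell, 6 h) measured by Caspase-Glo 3/7 luminescence after 30 min RT; compound pre-incubated 1 h; normalised to uninfected and infected controls.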
# [9] = qHTS Screen of the MIPE 4.0 Collection Against Ewings Sarcoma (RDES) (AID 1259252); also: nearly all actives have a fitted effect of over 35% in size; also: potency is read from the fitted curve at half-maximal effect
# Procedure, shortened: (§2)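 Dose series incubated 48 h with cells in RPMI plus 5% FBS, glutamine and penicillin/streptomycin; cell viability then quantified via CellTiter-Glo.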
# [10] = qHTS Screen of the MIPE 4.0 Collection Against Ewings Sarcoma (TC71) (AID 1259253); also: nearly all actives have a fitted effect of over 40% in size; also: potency is read from the fitted curve at half-maximal effect
# Procedure, shortened: as §2
# [11] = qHTS Screen of the MIPE 4.0 Collection Against Ewings Sarcoma (EW8) (AID 1259255); also: nearly all actives have a fitted effect of over 35% in size; also: potency is read from the fitted curve at half-maximal effect;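 as to viability: 100% = DMSO-treated cells and 0% = medium-only wells without cells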
# Procedure, shortened: as §2
# [12] = qHTS assay to identify small molecule inhibitors of chordoma cells - UCH-2 (AID 1259356); also: % is scaled to controls: 0 for no effect and ±100 for the full control effect
# [13] = qHTS Screen of the MIPE 4.0 Collection Against Ewings Sarcoma (TC32) (AID 1259256); also: nearly all actives have a fitted effect of over 45% in size; also: potency is read from the fitted curve at half-maximal effect
# Procedure, shortened: as §2
# [14] = Identifying Small Molecule Inhibitors of Pancreatic Cancer Stem Cells (A2780, Spheroid) (AID 1259357); settings: Potency: A2780 spheroid viability;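 also: spheroids pre-formed over 14 days in stem cell medium on hydrogel; compound exposure lasted 48 h before the ATP luminescence read; 100% = DMSO treated cells and 0% = wells without cells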
# Procedure, shortened: (§3)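 Endpoint: ATP-based luminescence, 48 h drug exposure. Bortezomib at 9.2 uM final as full-kill control; DMSO vehicle as negative control; activity normalized between vehicle and cell-free wells.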
# [15] = Identifying Small Molecule Inhibitors of Pancreatic Cancer Stem Cells (SN12C, Spheroid) (AID 1259360); settings: Potency: SN12C spheroid viability; also: potency is read from the fitted curve at half-maximal effect;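 as to viability (% of control): 100% = DMSO-treated cells and 0% = wells without cells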
# Procedure, shortened: as §3
# [16] = Identifying Small Molecule Inhibitors of Pancreatic Cancer Stem Cells (Panc1, Spheroid) (AID 1259359);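 also: compound exposure lasted 48 h before reading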
# Procedure, shortened: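 After a 4 h attachment period, compounds were pinned into wells and cultures held 48 h under standard incubator conditions. Viability was then measured as CellTiter-Glo luminescence following 10 min at room temperature.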
# [17] = Identifying Small Molecule Inhibitors of Pancreatic Cancer Stem Cells (A278, Adherent) (AID 1259361);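 also: viability read after 48 h compound exposure; nearly all actives have a fitted effect of over 35% in size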
# Procedure, shortened: as §3
compound,measurement,setting,value
CCNC(=O)Nc1ccc(Oc2ncnc(N)c2C=NOC)cc1Cl,"parasite growth, % of DMSO control",[1],71.9%
same,"parasite growth remaining, % of DMSO control (lower = more inhibition)",[2],81.9%
same,"parasite growth, % of control (lower = inhibition)",[3],67%
same,"growth, % of control",[4],50.6%
same,"cell viability, % of control (lower = more cytotoxic)",[5],52.6%
same,viability (% of control),[6],17%
same,Potency,[7],inactive
same,Potency,[8],inactive
same,Potency,[9],8.33 µM (active)
same,Potency,[10],inactive
same,Potency,[11],8.33 µM (active)
NS(=O)(=O)c1cc(Cl)c(Cl)c(S(N)(=O)=O)c1,"parasite growth, % of DMSO control",[1],101%
same,"parasite growth remaining, % of DMSO control (lower = more inhibition)",[2],58.8%
same,"growth, % of control",[4],98.5%
same,"cell viability, % of control (lower = more cytotoxic)",[5],166%
same,viability (% of control),[6],125%
same,Potency,[7],inactive
same,Potency,[8],inactive
same,Potency,[9],inactive
same,Potency,[10],inactive
same,Potency,[11],inactive
same,outcome,[12],inactive
COc1c(C)c2c(c(O)c1CC=C(C)CCC(=O)O)C(=O)OC2,"parasite growth, % of DMSO control",[1],15.7%
same,"parasite growth remaining, % of DMSO control (lower = more inhibition)",[2],17.9%
same,"parasite growth, % of control (lower = inhibition)",[3],13.7%
same,"growth, % of control",[4],7.33%
same,"cell viability, % of control (lower = more cytotoxic)",[5],94.4%
same,viability (% of control),[6],16.3%
same,Potency,[7],inactive
same,Potency,[8],inactive
same,Potency,[9],3.72 µM (active)
same,Potency,[10],2.35 µM (active)
same,Potency,[11],1.48 µM (active)
O=C(Nc1ncc(SCCN2CCCC2)s1)[C@]1(c2ccc(S(=O)(=O)C3CC3)cc2)C[C@@H]1C1CCCCC1,"parasite growth, % of DMSO control",[1],6.74%
same,"parasite growth remaining, % of DMSO control (lower = more inhibition)",[2],7.78%
same,"parasite growth, % of control (lower = inhibition)",[3],20.2%
same,"growth, % of control",[4],10.1%
same,"cell viability, % of control (lower = more cytotoxic)",[5],116%
same,viability (% of control),[6],92.3%
same,Potency,[7],inactive
same,Potency,[8],inactive
same,Potency,[9],13.2 µM (active)
same,Potency,[10],23.5 µM (active)
same,Potency,[11],13.2 µM (active)
CC(=O)OCC(=O)[C@@]12OC(C)(C)O[C@H]1C[C@H]1[C@@H]3C[C@H](F)C4=CC(=O)C=C[C@]4(C)[C@@]3(F)[C@@H](O)C[C@@]12C,"parasite growth, % of DMSO control",[1],51.9%
same,"parasite growth remaining, % of DMSO control (lower = more inhibition)",[2],82.3%
same,"parasite growth, % of control (lower = inhibition)",[3],35.9%
same,"growth, % of control",[4],61.2%
same,"cell viability, % of control (lower = more cytotoxic)",[5],76.3%
same,viability (% of control),[6],56.5%
same,Potency,[7],inactive
same,Potency,[8],inactive
same,Potency,[9],inactive
same,Potency,[10],inactive
same,Potency,[11],inactive
same,Potency,[13],inactive
C[C@@H]1O[C@@H](O[C@H]2CC[C@@]3(C)[C@H](CC[C@@H]4[C@H]3C[C@@H](O)[C@]3(C)[C@@H](C5=CC(=O)OC5)CC[C@]43O)C2)C[C@H](O)[C@@H]1O[C@H]1C[C@H](O)[C@H](O[C@H]2C[C@H](O)[C@@H](O)[C@@H](C)O2)[C@H](C)O1 (stereo in doubt),"parasite growth, % of DMSO control",[1],57.6% [at 57.5 µM]
same,"parasite growth remaining, % of DMSO control (lower = more inhibition)",[2],91.8% [at 57.5 µM]
same,"parasite growth, % of control (lower = inhibition)",[3],67.5% [at 57.5 µM]
same,"growth, % of control",[4],57% [at 57.5 µM]
same,"cell viability, % of control (lower = more cytotoxic)",[5],7.85% [at 92.2 µM]
same,viability (% of control),[6],4.87% [at 92.2 µM]
same,Potency,[7],inactive
same,Potency,[8],inactive
same,Potency,[9],0.34 µM (active)
same,Potency,[10],0.241 µM (active)
same,Potency,[11],0.215 µM (active)
same,Potency,[13],0.241 µM (active)
CN1CCN2c3ncccc3Cc3ccccc3C2C1 (stereo unspecified),outcome,[12],inactive
CC(=O)NCCC(=O)N[C@@H](CCC(N)=O)C(=O)N[C@@H](CO)C(=O)N[C@@H](CCC(N)=O)C(=O)N[C@@H](CCC(N)=O)C(=O)N[C@H](C(=O)N[C@@H](Cc1ccccc1)C(=O)N[C@]1(C)CCCCCCC=CCCC[C@@](C)(C(=O)N[C@@H](CCC(N)=O)C(=O)N[C@@H](CC(N)=O)C(N)=O)NC(=O)[C@H](CC(C)C)NC(=O)[C@H](CC(C)C)NC(=O)[C@@H](CCCNC(=N)N)NC(=O)[C@H](Cc2c[nH]c3ccccc23)NC(=O)[C@H](CC(C)C)NC(=O)[C@H](CC(N)=O)NC1=O)[C@H](C)O,Potency,[14],inactive
same,Potency,[15],inactive
CCNC(=O)c1noc(-c2cc(C(C)C)c(O)cc2O)c1-c1ccc(CN2CCOCC2)cc1,Potency,[16],inactive
same,Potency,[15],0.0074 µM (active)
same,IC50 (viability decrease),[17],0.0037 µM (active)
CC(C)Oc1cc(Nc2nc(N[C@@H](C)c3ccc(F)cn3)ncc2Cl)[nH]n1,IC50 (viability decrease),[17],13.2 µM (active)
C[C@@H]1CC=CC=CC=CC=C[C@@H](O[C@@H]2O[C@H](C)[C@@H](O)[C@H](N)[C@H]2O)C[C@@H]2O[C@](O)(C[C@@H](O)C[C@@H]3O[C@@H]3C=CC(=O)O1)C[C@H](O)[C@@H]2C(=O)O,"parasite growth, % of DMSO control",[1],46.3%
same,"parasite growth remaining, % of DMSO control (lower = more inhibition)",[2],67%
same,"parasite growth, % of control (lower = inhibition)",[3],59%
same,"growth, % of control",[4],52.6%
same,"cell viability, % of control (lower = more cytotoxic)",[5],186%
same,viability (% of control),[6],110%
same,Potency,[7],inactive
same,Potency,[8],inactive
same,Potency,[9],7.43 µM (active)
same,Potency,[11],11.8 µM (active)
same,Potency,[13],14.8 µM (active)
